The source made the active and inactive calls. Rule for the calls: active = hit-call score of the fitted dose curve at least 0.9, where 1 is the maximum; inactive = score below 0.9.
How the values were obtained:
Conditions in all cases: mRNA level, 48 h; actives raise or lower the signal
[1] = read-out: Tumor necrosis factor receptor superfamily member 6 (Homo sapiens) (UniProt P25445); experiment: LTEA_HepaRG_FAS: Life Technologies and Expression Analysis (LTEA) Assay for Fas cell surface death receptor (FAS) using HepaRG (AID 2283447)
How it was run: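 FAS transcript level was measured by TaqMan qRT-PCR against three housekeeping genes after 48 h chemical exposure. Cells were HepaRG, 0.5% DMSO vehicle, with a top concentration of 100 uM and half-log dilutions over eight points, in duplicate.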

[2] = read-out: Fatty acid synthase (Homo sapiens) (UniProt P49327); experiment: LTEA_HepaRG_FASN: Life Technologies and Expression Analysis (LTEA) Assay for Fatty Acid Synthase (FASN) using HepaRG (AID 2283448)
How it was run: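 Differentiated human HepaRG cells were exposed for 48 h in serum-free induction medium to eight half-log concentrations up to 100 uM in 0.5% DMSO, in duplicate. FASN mRNA was quantified by TaqMan qRT-PCR, normalized to ACTB/GAPDH/POLR2A, and fitted bidirectionally against DMSO.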

[3] = read-out: Cyclin Dependent Kinase Inhibitor 1A (CDKN1A), CDKN1A (gene 1026); experiment: LTEA_HepaRG_CDKN1A: Life Technologies and Expression Analysis (LTEA) Assay for Cyclin Dependent Kinase Inhibitor 1A (CDKN1A) using HepaRG (AID 2283450)
How it was run: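 Cryopreserved HepaRG cells were plated and cultured 48 h, then switched to serum-free induction medium. Chemicals (eight half-log concentrations, top 100 uM, 0.5% DMSO) were applied for 48 h. Lysates underwent qRT-PCR for CDKN1A with housekeeping normalization.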

[4] = read-out: Cyclin D1 (CCND1), CCND1 (gene 595); experiment: LTEA_HepaRG_CCND1: Life Technologies and Expression Analysis (LTEA) Assay for Cyclin D1 (CCND1) using HepaRG (AID 2283451);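 for AC50: TaqMan qRT-PCR transcript level normalised to ACTB GAPDH and POLR2A housekeeping genes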
How it was run: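 Human liver HepaRG line; 48 h dosing, 8 conc. ≤100 uM, 0.5% DMSO; TaqMan qRT-PCR mRNA, 3 housekeeping genes; bidirectional curve fit vs DMSO.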

[5] = read-out: catalase (CAT), CAT (gene 847); experiment: LTEA_HepaRG_CAT: Life Technologies and Expression Analysis (LTEA) Assay for catalase (CAT) using HepaRG (AID 2283452);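 for AC50: TaqMan qRT-PCR signal normalized to ACTB GAPDH and POLR2A housekeeping genes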
How it was run: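 Expression of CAT was quantified by TaqMan qRT-PCR with ACTB/GAPDH/POLR2A normalization after 48 h chemical exposure of HepaRG. Eight-point half-log series, top 100 uM, in 0.5% DMSO; gain or loss fitted against vehicle.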

[6] = read-out: flavin-containing dimethylaniline monooxygenases 3 (FMO3), FMO3 (gene 2328); experiment: LTEA_HepaRG_FMO3: Life Technologies and Expression Analysis (LTEA) Assay for flavin-containing dimethylaniline monooxygenases 3 (FMO3) using HepaRG (AID 2283453);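 for AC50: FMO3 transcript by TaqMan qRT-PCR normalized to ACTB GAPDH and POLR2A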
How it was run: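 HepaRG, 48 h exposure, 8-pt half-log series from 100 uM, 0.5% DMSO vehicle, duplicates; FMO3 transcript by Fluidigm TaqMan qRT-PCR, housekeeping-normalized; gain/loss fit vs DMSO.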

[7] = read-out: Cytochrome P450 (CYP1A1), CYP1A1 (gene 1543); experiment: LTEA_HepaRG_CYP1A1: Life Technologies and Expression Analysis (LTEA) Assay for Cytochrome P450 (CYP1A1) using HepaRG (AID 2283454)
How it was run: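 Induction of CYP1A1 mRNA in a human hepatic cell line was measured 48 h after dosing, with 1 mM phenobarbital as induction positive control and 0.5% DMSO vehicle as baseline for bidirectional curve fitting.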

[8] = read-out: CFLAR gene, CFLAR (gene 8837); experiment: LTEA_HepaRG_CFLAR: Life Technologies and Expression Analysis (LTEA) Assay for CFLAR gene using HepaRG (AID 2283455)
How it was run: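 HepaRG, 48 h exposure, 8-pt conc-response (100 uM top, half-log), 0.5% DMSO vehicle, duplicates. CFLAR expression by qRT-PCR; ACTB/GAPDH/POLR2A normalization; gain or loss fit vs DMSO baseline.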

[9] = read-out: Forkhead box O1 (FOXO1), FOXO1 (gene 2308); experiment: LTEA_HepaRG_FOXO1: Life Technologies and Expression Analysis (LTEA) Assay for Forkhead box O1 (FOXO1) using HepaRG (AID 2283456)
How it was run: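 Readout is FOXO1 transcript level by multiplexed qRT-PCR against three housekeeping genes, curve-fitted in both directions relative to 0.5% DMSO vehicle. Human HepaRG cultures received chemicals for 48 h, up to 100 uM in half-log steps.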

[10] = read-out: growth arrest and DNA damage 45 (GADD45A), GADD45A (gene 1647); experiment: LTEA_HepaRG_GADD45A: Life Technologies and Expression Analysis (LTEA) Assay for growth arrest and DNA damage 45 (GADD45A) using HepaRG (AID 2283458)
How it was run: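 Differentiated HepaRG cells were exposed in duplicate for 48 h in serum-free induction medium to 8-point half-log concentrations up to 100 uM in 0.5% DMSO. GADD45A mRNA was measured by TaqMan qRT-PCR, normalized to ACTB, GAPDH and POLR2A, with bidirectional fitting versus DMSO.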

[11] = read-out: Forkhead box O3 (FOXO3), FOXO3 (gene 2309); experiment: LTEA_HepaRG_FOXO3: Life Technologies and Expression Analysis (LTEA) Assay for Forkhead box O3 (FOXO3) using HepaRG (AID 2283459)
How it was run: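 HepaRG, 48 h post-dose; 8 conc., half-log from 100 uM, 0.5% DMSO, duplicates; serum-free induction medium. Readout: FOXO3 mRNA, TaqMan qRT-PCR, housekeeping-normalized. Bidirectional curve fit vs DMSO baseline.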

[12] = read-out: ABC Transporter (ABCB1), ABCB1 (gene 5243); experiment: LTEA_HepaRG_ABCB1: Life Technologies and Expression Analysis (LTEA) Assay for ABC Transporter (ABCB1) using HepaRG (AID 2283460)
How it was run: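 Expression of ABCB1 was quantified by qRT-PCR against three housekeeping genes after human HepaRG cultures received test chemicals for 48 hours. Concentrations spanned eight half-log steps topping at 100 uM in 0.5% DMSO; gain or loss of signal was fitted relative to vehicle.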

[13] = read-out: growth arrest and DNA damage 45 (GADD45B), GADD45B (gene 4616); experiment: LTEA_HepaRG_GADD45B: Life Technologies and Expression Analysis (LTEA) Assay for growth arrest and DNA damage 45 (GADD45B) using HepaRG (AID 2283461)
How it was run: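 Values are bidirectional concentration-response fits against 0.5% DMSO controls. Underlying data: qRT-PCR mRNA levels in human HepaRG liver cells treated 48 h in serum-free induction medium, eight concentrations topping at 100 uM.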

[14] = read-out: ABC Transporter (ABCC3), ABCC3 (gene 8714); experiment: LTEA_HepaRG_ABCC3: Life Technologies and Expression Analysis (LTEA) Assay for ABC Transporter (ABCC3) using HepaRG (AID 2283462)
How it was run: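 Differentiated HepaRG liver cells receive test chemicals at eight concentrations (max 100 uM) for 48 h. Expression of ABCC3 is quantified by qRT-PCR against ACTB, GAPDH and POLR2A, and activity is fitted in both directions against the DMSO control.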

[15] = read-out: ABC Transporter (ABCB11), ABCB11 (gene 8647); experiment: LTEA_HepaRG_ABCB11: Life Technologies and Expression Analysis (LTEA) Assay for ABC Transporter (ABCB11) using HepaRG (AID 2283463)
How it was run: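 ABCB11 transcript levels are read by Fluidigm TaqMan qRT-PCR after 48 h chemical treatment of human HepaRG cells. Concentrations span 100 uM downward in half-log steps with 0.5% DMSO; gain or loss is fitted against DMSO controls.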

[16] = read-out: ABC Transporter (ABCC2), ABCC2 (gene 1244); experiment: LTEA_HepaRG_ABCC2: Life Technologies and Expression Analysis (LTEA) Assay for ABC Transporter (ABCC2) using HepaRG (AID 2283464)
How it was run: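 Gene expression of ABCC2 was determined by qRT-PCR in HepaRG cells exposed 48 h to chemicals (highest 100 uM, half-log dilutions). Activity was fitted in both directions relative to 0.5% DMSO vehicle.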

[17] = read-out: Cyclin D2 (CCND2), CCND2 (gene 894); experiment: LTEA_HepaRG_CCND2: Life Technologies and Expression Analysis (LTEA) Assay for Cyclin D2 (CCND2) using HepaRG (AID 2283449)
How it was run: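 Read-out is CCND2 mRNA level measured by qRT-PCR in human HepaRG liver cells and normalised to three housekeeping genes. Chemicals were applied for 48 h at up to 100 uM, with gain or loss fitted relative to 0.5% DMSO.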

Measured: AC50

Fatty acid synthase (Homo sapiens), sequence (P49327 whole entry, looked up): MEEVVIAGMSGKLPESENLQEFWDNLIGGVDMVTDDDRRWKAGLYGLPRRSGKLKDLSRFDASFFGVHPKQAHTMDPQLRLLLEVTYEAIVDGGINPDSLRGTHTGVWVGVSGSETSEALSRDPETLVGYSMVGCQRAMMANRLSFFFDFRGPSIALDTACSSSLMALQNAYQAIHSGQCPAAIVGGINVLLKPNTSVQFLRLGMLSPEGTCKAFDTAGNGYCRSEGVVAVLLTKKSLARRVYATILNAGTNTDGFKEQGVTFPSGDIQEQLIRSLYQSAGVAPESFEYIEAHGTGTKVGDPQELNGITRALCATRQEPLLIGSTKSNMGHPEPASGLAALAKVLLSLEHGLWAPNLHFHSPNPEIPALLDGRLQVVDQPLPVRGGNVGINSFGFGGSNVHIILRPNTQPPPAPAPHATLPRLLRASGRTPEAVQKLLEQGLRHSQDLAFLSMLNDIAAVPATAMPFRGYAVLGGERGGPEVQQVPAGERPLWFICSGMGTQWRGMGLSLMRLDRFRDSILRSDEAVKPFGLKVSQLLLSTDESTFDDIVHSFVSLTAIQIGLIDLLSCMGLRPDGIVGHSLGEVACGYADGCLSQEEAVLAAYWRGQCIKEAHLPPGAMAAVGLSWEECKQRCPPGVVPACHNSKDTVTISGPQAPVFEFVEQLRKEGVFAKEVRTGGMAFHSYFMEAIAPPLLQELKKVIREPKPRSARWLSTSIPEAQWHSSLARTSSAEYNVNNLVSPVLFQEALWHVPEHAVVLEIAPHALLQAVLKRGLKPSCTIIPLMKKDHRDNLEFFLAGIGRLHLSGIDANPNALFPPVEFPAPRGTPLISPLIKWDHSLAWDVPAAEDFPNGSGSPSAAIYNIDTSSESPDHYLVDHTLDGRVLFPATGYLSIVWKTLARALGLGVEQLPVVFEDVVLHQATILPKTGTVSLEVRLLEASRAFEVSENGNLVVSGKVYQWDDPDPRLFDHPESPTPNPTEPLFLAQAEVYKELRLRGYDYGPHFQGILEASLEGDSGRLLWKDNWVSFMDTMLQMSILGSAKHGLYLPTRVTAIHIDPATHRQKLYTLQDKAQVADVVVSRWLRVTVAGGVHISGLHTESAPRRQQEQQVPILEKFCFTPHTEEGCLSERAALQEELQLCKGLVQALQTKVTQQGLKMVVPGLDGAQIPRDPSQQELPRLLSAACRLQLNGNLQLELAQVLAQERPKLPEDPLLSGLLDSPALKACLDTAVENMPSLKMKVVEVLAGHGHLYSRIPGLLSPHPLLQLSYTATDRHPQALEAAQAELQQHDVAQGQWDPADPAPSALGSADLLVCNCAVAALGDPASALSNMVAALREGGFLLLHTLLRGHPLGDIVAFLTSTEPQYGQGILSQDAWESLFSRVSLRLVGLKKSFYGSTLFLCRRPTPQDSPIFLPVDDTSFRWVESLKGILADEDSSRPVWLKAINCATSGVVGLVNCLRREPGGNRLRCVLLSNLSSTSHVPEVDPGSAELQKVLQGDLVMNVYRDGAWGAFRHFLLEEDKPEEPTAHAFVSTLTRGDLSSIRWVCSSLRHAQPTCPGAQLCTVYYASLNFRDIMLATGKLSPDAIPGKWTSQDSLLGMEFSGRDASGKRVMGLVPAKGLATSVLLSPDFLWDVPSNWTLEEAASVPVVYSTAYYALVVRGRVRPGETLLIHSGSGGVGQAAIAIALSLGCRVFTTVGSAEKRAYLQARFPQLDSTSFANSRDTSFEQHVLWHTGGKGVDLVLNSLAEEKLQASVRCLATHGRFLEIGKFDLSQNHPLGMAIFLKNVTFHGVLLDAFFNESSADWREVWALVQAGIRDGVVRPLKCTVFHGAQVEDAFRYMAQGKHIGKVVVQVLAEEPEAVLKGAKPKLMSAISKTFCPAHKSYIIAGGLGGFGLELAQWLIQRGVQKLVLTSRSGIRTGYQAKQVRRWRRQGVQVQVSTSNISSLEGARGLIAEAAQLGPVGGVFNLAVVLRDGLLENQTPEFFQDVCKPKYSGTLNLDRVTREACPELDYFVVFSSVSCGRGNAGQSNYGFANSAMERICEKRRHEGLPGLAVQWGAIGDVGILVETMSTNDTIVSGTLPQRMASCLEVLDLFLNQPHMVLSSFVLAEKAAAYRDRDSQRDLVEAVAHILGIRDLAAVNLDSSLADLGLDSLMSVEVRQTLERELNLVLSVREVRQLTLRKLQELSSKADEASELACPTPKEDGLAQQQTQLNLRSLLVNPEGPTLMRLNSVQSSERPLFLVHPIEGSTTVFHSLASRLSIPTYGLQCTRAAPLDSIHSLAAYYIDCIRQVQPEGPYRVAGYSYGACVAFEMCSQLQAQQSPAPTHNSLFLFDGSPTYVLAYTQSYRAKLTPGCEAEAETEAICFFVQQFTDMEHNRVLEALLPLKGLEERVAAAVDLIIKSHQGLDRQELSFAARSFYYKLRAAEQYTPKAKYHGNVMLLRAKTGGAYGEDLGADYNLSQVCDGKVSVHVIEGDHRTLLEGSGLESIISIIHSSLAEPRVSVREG

NC(=O)N1c2ccccc2C=Cc2ccccc21
active: [16] 37.8 µM
not listed: [17]
inactive: all other assays above

OCc1ccccc1
inactive: all assays above

C[C@]12C=CC(=O)C=C1CC[C@H]1[C@@H]3C[C@@H](O)[C@](O)(C(=O)CO)[C@@]3(C)C[C@H](O)[C@@]12F
active: [7] 50 µM
inactive: all other assays above

CCCCN1C(=O)[C@@H]([C@H](O)C2CCCCC2)NC(=O)C12CCN(Cc1ccc(Oc3ccc(C(=O)O)cc3)cc1)CC2
inactive: [1] | [3] | [10]
active: [2] 1.32 µM | [4] 50 µM | [5] 2.04 µM | [6] 3.54 µM | [7] 2.16 µM | [8] 2.28 µM | [9] 6.4 µM | [11] 4.14 µM | [12] 2.24 µM | [13] 21.5 µM | [14] 4.37 µM | [15] 0.849 µM | [16] 2.88 µM

Cc1nccn1-c1ccc(Sc2cccc(C3(C(N)=O)CCOCC3)c2)cc1
active: [2] 9.48 µM | [3] 12.3 µM | [5] 8.97 µM | [6] 9.6 µM | [8] 28.3 µM | [9] 9.73 µM | [10] 10.9 µM | [12] 21 µM | [13] 27.3 µM | [14] 3.65 µM | [15] 9.74 µM | [16] 19.9 µM
inactive: [1] | [17] | [4] | [7] | [11]

CCCc1ccccc1
not listed: [17]
inactive: all other assays above

Reference: PubChem BioAssay (EPA / NIEHS)
